Data as given in PubChem BioAssay (NCI).
Compounds without any hit were thinned out: in the full panel of roughly 83,000, 20% have a hit.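 Cells were grown in 96-well plates and exposed to the test compound at a single concentration for 48 hours; results are reported as percent growth, with values below 10 considered active.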 Calls of active or inactive are those of the source.

These compounds were tested on MDA-MB-231 breast (assay: NCI-60 one-dose screen, 48 h (100 = growth as untreated, 0 = no growth, -100 = all killed)). Settings: 10 µM unless noted.

Compound	growth
OC1(c2ccc(Cl)cc2Cl)c2ccccc2C2=NCCN21 (centres undefined)	85.2% (inactive)
CC1(CF)NC(=O)NC1=O (centres undefined)	99.1% (inactive)
O=C(Nc1ccc(S(=O)(=O)F)cc1)Oc1ccccc1	104% (inactive)

Each compound was assayed on RXF 393 renal in the same assay as above. Settings: 10 µM unless noted.

Compound	growth
Fc1ccc(C2=NN(c3ccccc3)C(c3sc(N(CCCl)CCCl)nc3Cl)C2)cc1 (centres undefined)	102% (inactive)
CC[C@H](C)[C@H](NC(=O)Nc1ccccc1)C(=O)N(C)[C@H](C[C@@H](OC(C)=O)c1nc(C(=O)N[C@@H](Cc2ccccc2)C[C@H](C)C(=O)OC)cs1)C(C)C	0.067% (active)
c1ccc(CCN2CCCCC2Cc2ccccc2)cc1 (centres undefined)	117% (inactive)
CC(=O)O[C@H]1CCC2(C)C(=CCC3C2CCC2(C)/C(=N/OC(=O)c4ccc(N(CCCl)CCCl)cc4)CCC32)C1 (some centres undefined)	44.1% (inactive)
O=C(N/N=C/c1ccc(N(CCCl)CCCl)cc1)c1cc(=O)[nH]c(=O)[nH]1	95.2% (inactive)
O=[As]c1ccc(C(=O)c2ccc(Oc3ccccc3)cc2)cc1 (centres undefined)	-100% (active)
O=[N+]([O-])c1cc([N+](=O)[O-])c(Cl)c(Cl)c1Cl	-86.2% (active)
Cc1cc(NC(=O)NCCOc2ccc(N3C(N)=NC(N)=NC3(C)C)cc2Cl)ccc1S(=O)(=O)F	53.8% (inactive)
COc1ccc2c(c1)NC1=C(C(=O)OC1)C2c1cc(OC)c(OC)c(OC)c1 (centres undefined)	36.7% (inactive)
C=CCc1ccc(OC(=O)Cc2ccccc2)c(OC)c1	110% (inactive)
CC(C)(O)/C=C/C(=O)[C@](C)(O)[C@H]1[C@H](O)C[C@@]2(C)[C@@H]3CC=C4[C@@H](C=C(O)C(=O)C4(C)C)[C@]3(C)C(=O)C[C@]12C	0.503% (active)
